Experimental findings from PubChem BioAssay (EPA / NIEHS) are described below.

Values joined by “and” are separate entries in the source; they are usually repeats but may differ in a detail not shown here. Equal values may be shown once. Results filed as inconclusive are left out. More than one record can exist for a structure, and the calls need not agree. Active and inactive are the calls of the source. Rule for the calls, unless noted: active = hit-call score of the fitted dose curve at least 0.9, where 1 is the maximum; inactive = score below 0.9.

Experiment [1] in a line: CCTE_Shafer_MEA_acute_per_burst_spike_number_mean: CCTE's Neural Acute Assay for Average Number of Spikes Per Burst, Shafer Lab (AID 2284015).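 Note: hits are decreases in mean spikes per burst versus baseline.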 In a few lines: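 Primary rat cortical neurons on 48-well MEA plates, treated on DIV 13 or 15 at 0.03-40 uM. Spontaneous activity recorded 40 min before and 40 min after compound at 37 C; percent change in mean spikes per single-electrode burst per well, fitted in the loss direction versus DMSO.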

Experiment [2] can be described thus: CCTE_Shafer_MEA_acute_interburst_interval_mean: CCTE's Neural Acute Assay for Mean Interburst Interval, Shafer Lab (AID 2284016).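 Note: percent change of mean interburst interval versus each well's own pre-dose baseline; curves fitted for decrease in interburst interval relative to DMSO.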 In a few lines:
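Primary rat cortical neurons on 16-electrode MEA wells were recorded 40 min at baseline on DIV 13 or 15, then 40 min after compound (0.03-40 uM), at 37 C. Value is percent change in mean interburst interval per well, DMSO as negative control.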

The nature of experiment [3]: CCTE_Shafer_MEA_acute_burst_percentage_mean: CCTE's Neural Acute Assay for Percentage of Spikes in a Burst, Shafer Lab (AID 2284017).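 For AC50: curve fitted for loss of signal so potency reflects decreased burst percentage.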 An outline of the steps:
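Primary rat cortical neurons on 16-electrode MEA wells; 40 min baseline recorded at DIV 13 or 15, then 40 min after compound (0.03-40 uM) at 37 C. Well-mean fraction of spikes in single-electrode bursts; percent change from baseline, DMSO as negative control.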

A short description of experiment [4]: CCTE_Shafer_MEA_acute_burst_percentage_std: CCTE's Neural Acute Assay for Standard Deviation of Burst Percentage, Shafer Lab (AID 2284018).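 Note: fitted in the negative direction so actives lower burst percentage SD.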 An outline of the steps: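 Value is percent change from baseline in the across-electrode SD of spikes-in-bursts percentage, wells with >/= 10 active electrodes. Acute 40-min exposure to 0.03-40 uM on DIV 13 or 15 rat cortical cultures, recorded at 37 C after 40-min baseline.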

Experiment [5] is described as follows: CCTE_Shafer_MEA_acute_per_network_burst_spike_number_mean: CCTE's Neural Acute Assay for Average Number of Spikes in a Network Burst, Shafer Lab (AID 2284019).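 For AC50: curve fitted for loss of signal so actives reduce spikes per network burst.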 An outline of the steps:
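Percent change from baseline in mean spikes per network burst, spikes detected at 8x rms noise. Each compound at 0.03-40 uM in at least three wells of rat cortical cultures, recorded 40 min before and 40 min during exposure.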

The nature of experiment [6]: CCTE_Shafer_MEA_acute_per_network_burst_spike_number_std: CCTE's Neural Acute Assay for Standard Deviation of Number of Spikes in a Network Burst, Shafer Lab (AID 2284020).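 Note: fitted for decrease in spike-number SD versus DMSO so actives lower it.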 In a few lines: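 Endpoint: percent change from 40 min baseline in standard deviation of spikes per network burst, after 40 min compound exposure (0.03-40 uM, 37 C). Cortical rat neurons on MEA at DIV 13 or 15; spikes detected at 8x rms noise, 300-5000 Hz band-pass.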

A short description of experiment [7]: CCTE_Shafer_MEA_acute_per_network_burst_electrodes_number_mean: CCTE's Neural Acute Assay for Mean Number of Electrodes in a Network Burst, Shafer Lab (AID 2284021).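 Note: curves fitted for decreases only so hits reduce electrodes per burst.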 In a few lines: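 Readout: % change in mean electrodes active per network burst, post- vs pre-treatment, each well. Spikes detected at 8x rms noise after 300-5000 Hz band-pass; rat cortical cultures, DIV 13/15, compounds 0.03-40 uM, DMSO baseline.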

A short description of experiment [8]: CCTE_Shafer_MEA_acute_network_burst_percentage: CCTE's Neural Acute Assay for Percentage of Network Bursts, Shafer Lab (AID 2284022).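 Note: curves fitted for loss so actives lower network burst percentage.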 An outline of the steps: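 Rat cortical cultures, DIV 13/15; 20 min equilibration, 40 min baseline, compound 0.03-40 uM, 40 min recording, 37 C. Spikes: 300-5000 Hz band-pass, threshold 8x rms noise. Readout: % change in network-burst spike fraction; loss direction vs DMSO.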

The nature of experiment [9]: CCTE_Shafer_MEA_acute_cross_correlation_area: CCTE's Neural Acute Assay for Area of Cross Correlation, Shafer Lab (AID 2284024).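 Note: area under pooled inter-electrode spike cross-correlation near zero lag as percent change from own baseline; curves fitted for loss of cross-correlation area so actives lower synchrony.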 In a few lines:
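Rat cortical cultures, DIV 13/15, MEA; spikes detected at 8x rms noise (300-5000 Hz band-pass). Compound 0.03-40 uM, ≥3 wells each. Readout: % change in pooled inter-electrode cross-correlation area vs own baseline; DMSO negative control.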

For experiment [10], the target named is Estrogen receptor (Homo sapiens) (UniProt P03372). Put plainly: CCTE_Deisenroth_AIME_96WELL_LUC_Active: CCTE's 96-well Estrogen Receptor Transactivation Assay with AIME metabolic competence (ERTA luciferase; metabolism positive), Deisenroth Lab (AID 2284023; active = hit-call score of the fitted dose curve at least 0.9, where 1 is the maximum). An outline of the steps:
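Metabolism-positive mode: induced rat hepatic S9 in alginate microspheres conditions test solutions (0.002 - 200 uM, 10 points) for 2 hours. VM7Luc4E2 ER luciferase reporter cells then exposed 24 h; positive-direction fit against 17beta-estradiol, n=4 typical.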

Sequence of Estrogen receptor (Homo sapiens) (P03372 whole entry, looked up): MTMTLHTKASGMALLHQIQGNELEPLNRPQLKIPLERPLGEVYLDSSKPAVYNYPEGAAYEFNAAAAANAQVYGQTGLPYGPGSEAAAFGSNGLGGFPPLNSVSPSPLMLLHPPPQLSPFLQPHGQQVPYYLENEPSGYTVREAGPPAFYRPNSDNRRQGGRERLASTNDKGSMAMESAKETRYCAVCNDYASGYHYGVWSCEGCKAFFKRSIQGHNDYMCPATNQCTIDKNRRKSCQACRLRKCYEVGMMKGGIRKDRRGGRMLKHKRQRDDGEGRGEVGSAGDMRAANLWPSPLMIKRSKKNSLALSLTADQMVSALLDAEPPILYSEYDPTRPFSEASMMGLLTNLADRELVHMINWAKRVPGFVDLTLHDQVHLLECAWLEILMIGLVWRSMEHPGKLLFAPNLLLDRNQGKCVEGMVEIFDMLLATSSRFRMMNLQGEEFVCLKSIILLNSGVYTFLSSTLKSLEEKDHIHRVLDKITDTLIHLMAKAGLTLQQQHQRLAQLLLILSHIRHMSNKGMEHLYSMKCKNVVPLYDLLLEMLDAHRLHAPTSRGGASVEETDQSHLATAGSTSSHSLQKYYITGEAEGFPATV

`N#Cc1nn(-c2c(Cl)cc(C(F)(F)F)cc2Cl)c(N)c1S(=O)C(F)(F)F` (centres undefined): the AC50 was 1.87 µM (active) in experiment [1]; 8.32 µM (active) in [2]; 33.4 µM (active) and 24.2 µM (active) in experiment [3]; 36.5 µM (active) and 3.5 µM (active) in experiment [4]; 1.59 µM (active) and 666 nM (active) in [5]; 1.36 µM (active) and 1.28 µM (active) in [7]. The outcome in [1], in experiment [2], in experiment [6], in [8] and in experiment [9] was inactive.

As for `CCCCC(CC)COC(=O)c1ccccc1C(=O)OCC(CC)CCCC` (centres undefined), the result in experiment [10] was inactive.

As for `N#CC(CCc1ccc(Cl)cc1)(Cn1cncn1)c1ccccc1` (centres undefined), the result in experiment [1], in experiment [2], in experiment [3], in experiment [4], in experiment [5] and in experiment [6] was inactive. In addition, the outcome in [7], in experiment [8] and in experiment [9] was inactive.

Regarding `CCCCOC(=O)c1ccccc1C(=O)OCCCC`, in [10], the result was inactive.

As for `Cc1ccc(-c2c(Cl)nc(C#N)n2S(=O)(=O)N(C)C)cc1`, the compound was called inactive in [1], in [3], in experiment [4], in experiment [5], in experiment [6] and in experiment [7]. The compound was classed as inactive in [8] and in [9]. For the same compound, the AC50 in experiment [2] is 6.03 µM (active).

For the compound `CCCCNC(=O)OCC#CI`, the call in experiment [1], in experiment [4], in experiment [5] and in experiment [9] was inactive. For the same compound, the AC50 was 31.4 µM (active) in experiment [2]; 20 µM (active) in experiment [3]; 6.46 µM (active) in [6]; 20 µM (active) in [7]; 37.1 µM (active) in [8].

Turning to `O=C(O)c1nc(Cl)ccc1Cl`, the outcome in experiment [1], in experiment [2], in [3], in [4], in [5] and in experiment [6] was inactive. Moreover, the result in [7], in [8] and in experiment [9] was inactive.

As for `CO/C=C(/C(=O)OC)c1ccccc1Oc1cc(Oc2ccccc2C#N)ncn1`, the compound was called inactive in experiment [1], in [4], in experiment [5], in [6] and in experiment [9]. Besides, the AC50 in experiment [2] was 11.1 µM (active); in experiment [3], 10.2 µM (active); in experiment [7], 7.21 µM (active); in experiment [8], 11.1 µM (active).

`COP(=S)(OC)Oc1nc(Cl)c(Cl)cc1Cl`: the compound was classed as inactive in experiment [2], in experiment [4], in experiment [5], in experiment [7], in experiment [8] and in experiment [9]. Also, the values for the AC50 in [3] and in experiment [6] were 0.102 µM (active) and 0.358 µM (active), respectively.

In the case of `CCOP(=S)(OCC)SCn1c(=O)oc2cc(Cl)ccc21`, the compound was classed as inactive in [1], in experiment [4], in experiment [5], in [6] and in experiment [9]. The AC50 in [2] is 30.2 µM (active); in experiment [3], 32.3 µM (active); in experiment [7], 20 µM (active); in experiment [8] it was 29 µM (active).

Turning to `OC(c1ccc(Cl)cc1)(c1cncnc1)c1ccccc1Cl` (centres undefined), the AC50 was 5 µM (active) in [1]; 3.27 µM (active) in experiment [2]; 2.9 µM (active) in experiment [3]; 1.62 µM (active) in [5]; 2.84 µM (active) in [6]; 2.52 µM (active) in experiment [7]. Further, the results for the AC50 in [8] and in experiment [9] were 6.61 µM (active) and 0.761 µM (active), respectively. The outcome in experiment [4] was inactive.

Consider `COC(=O)N(OC)c1ccccc1COc1ccn(-c2ccc(Cl)cc2)n1`, for which the concentration at half-maximal activity (AC50) in experiment [1] is 2.16 µM (active); in experiment [3], 0.976 µM (active); in [4], 76.5 nM (active); in experiment [8], 0.113 µM (active); in experiment [9], 0.0374 µM (active). Also, the call in experiment [2], in experiment [5], in [6] and in [7] was inactive.

`CS/C(C)=N/OC(=O)N(C)SN(C)C(=O)O/N=C(\C)SC`: the compound was called inactive in [1], in [4], in [8] and in experiment [9]. Moreover, the half-maximal activity concentration (AC50) in experiment [2] was 29.7 µM (active); in [3] it was 25.5 µM (active); in [5], 20 µM (active); in [6] it was 25.3 µM (active); in experiment [7], 20 µM (active).

Consider `CNC(=O)ON=CC(C)(C)SC`, for which the compound was classed as inactive in experiment [1], in [2], in experiment [3], in experiment [4], in [5] and in experiment [6]. Also, the compound was called inactive in [7], in experiment [8] and in [9].

On to `CC(Oc1ccc(Cl)cc1Cl)C(=O)O` (centres undefined), for which the call in [1], in experiment [2], in experiment [3], in experiment [4], in [5] and in experiment [6] was inactive. The result in experiment [7], in experiment [8] and in [9] was inactive.

On to `CCCN(CCC)c1c([N+](=O)[O-])cc(S(N)(=O)=O)cc1[N+](=O)[O-]`, for which the call in experiment [1], in experiment [4], in experiment [5], in [6], in experiment [7] and in experiment [8] was inactive. The outcome in [9] was inactive. In addition, the AC50 in experiment [2] and in experiment [3] was 5 µM (active) throughout.
